These results are taken from PubChem BioAssay (EPA / NIEHS).

Records with an inconclusive call do not appear. The source made the active and inactive calls. The calls were made as follows: active = hit-call score of the fitted dose curve at least 0.9, where 1 is the maximum; inconclusive = response in the unintended direction; inactive = score below 0.9.

This test can be described thus: TOX21_p53_BLA_p5_viability: Viability Assessment in the Tox21 HCT-116 p53 Agonism Beta-lactamase Assay, Phase 5 (AID 2283600). The procedure, abridged: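 Counter-readout for cytotoxicity: ATP-dependent luminescence from CellTiter-Glo, read in the beta-lactamase wells after 30 min at RT, following a 16 h compound exposure at 37C.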
Take `CCN(CC)c1cccc(O)c1`: the call was inactive. Turning to `CNC(=O)OCc1cccc(COC(=O)NC)n1`, the molecule was classed as inactive. Next, `CCCCCCCC`: “inactive”; `CCOC(=O)c1c[nH]c2cc(OCC(C)C)c(OCC(C)C)cc2c1=O`: “inactive”. For H-RKDVY-OH, the molecule was called inactive. Next, `C[C@H]1[C@@H](OC(=O)CCC(=O)O)O[C@@H]2OC3(C)CC[C@H]4[C@H](C)CC[C@@H]1[C@@]24OO3`: “inactive”; `CCCN(CCC)CCc1cccc2c1CC(=O)N2`: “inactive”. The same measure for `CC(C)Cn1cnc2c(N)nc3ccccc3c21`: “inactive”. Next, `C/C=C/C=C/CO`: “inactive”; `CC(C)(C)OCC1CO1` (centres undefined): “inactive”. For the molecule `CO[C@H]1C[C@H](O[C@H]2[C@H](C)[C@@H](O[C@@H]3O[C@H](C)C[C@H](N(C)C)[C@H]3O)[C@@H](C)C[C@]3(CO3)C(=O)[C@H](C)[C@@H](O)[C@@H](C)[C@@H](C)OC(=O)[C@@H]2C)O[C@@H](C)[C@@H]1O`, the molecule was called inactive. As to `CCCCS`, the call was inactive. Regarding `NC(CSCC(=O)O)C(=O)O` (centres undefined), the call was inactive. The same measure for `CCCCCCCCCCCCCCCC(=O)NCCO`: “inactive”; for `Cc1cn[nH]c1`: “inactive”; for `CN(C)CCn1nnnc1SCC1=C(C(=O)O)N2C(=O)[C@@H](NC(=O)Cc3csc(N)n3)[C@H]2SC1`: “inactive”. With `c1coc(Cn2cccc2)c1`, the molecule was classed as inactive. For the molecule `CC(C(=O)O)c1ccc2c(c1)[nH]c1ccc(Cl)cc12` (centres undefined), the outcome was inactive. Next, `OCc1ccccc1O`: “inactive”. As to `CC=CC(=O)CC`, the molecule was classed as inactive. Next, `CCCCCC=CCC1CC(=O)OC1=O` (centres undefined): “inactive”; `CCC(=O)OC`: “inactive”.

Take `C#CCN(C)CCCOc1ccc(Cl)cc1Cl`: the result was inactive. Regarding `N=C(N=C(N)N)N1CCOCC1`, the call was inactive. Next, `C[S+](CC[C@H](N)C(=O)O)C[C@H]1O[C@@H](n2cnc3c(N)ncnc32)[C@H](O)[C@@H]1O` (some centres undefined): “inactive”; `O=[N+]([O-])c1ccccc1Nc1ccccc1`: “inactive”. On to `NS(=O)(=O)c1cc(Cl)c(Cl)c(S(N)(=O)=O)c1`, for which the molecule was classed as inactive.

On to `CN(C)CCC(c1ccccc1)c1ccccn1` (centres undefined), for which the call was inactive.

With `N.N.O=C([O-])C1(C(=O)[O-])CCC1.[Pt+4]`, the call was inactive.

Regarding `C[C@@]12C(=O)OC(=O)[C@]1(C)C1CCC2O1`, the molecule was classed as inactive.

Turning to `C[C@@H](O)[C@H](N)C(=O)O`, the molecule was called inactive. The same measure for `O=C(O)c1cccc(Cl)c1Cl`: “inactive”; for `CC[N+](C)(C)Cc1ccccc1Br`: “inactive”. The same measure for `Cc1c(NC(=O)c2cccnc2)c(=O)n(-c2ccccc2)n1C`: “inactive”.
